Shown are actives, neighbours in structure and some others; about 18% of the full set was active somewhere.
DT40 TDP1 no CPT = qHTS for Inhibitors of human tyrosyl-DNA phosphodiesterase 1 (TDP1): qHTS in cells in absence of CPT | AID 686978, 2013 | DT40 Tdp1-/- hTDP1 cells, no CPT, ATP luminescence, 48 h | Potency, µM (doses to about 46.2 µM), for inactives: top-dose activity change, negative = growth inhibition, usual class: inhibitors | actives 15% (n = 420,000); also: potency is read from the fitted curve at half-maximal effect; % is scaled to controls: 0 for no effect and ±100 for the full control effect; nearly all actives have a fitted effect of over 55% in size
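Compound effects on proliferation are scored in DT40 Tdp1-/-;hTDP1 cells in the absence of CPT. ATP levels (CellTiter-Glo luminescence) are recorded after a ≥48 hr, 37 °C incubation.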
HepG2 tox = qHTS for Inhibitors of TGF-b: Cytotox Counterscreen | Potency, µM (top dose mostly 46.1 µM), without a hit: top-dose activity change, negative = cytotoxicity, hits mostly cytotoxic | actives 0.76% (n = 410,000) | HepG2 CAGA-GFP viability, ATP luminescence, 18 h; also: potency is read from the fitted curve at half-maximal effect
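HepG2 CAGA-GFP cells (1000/well, DMEM with 1% FBS) received compound, then TGF-beta at 500 pg/mL final, and were incubated 18 hours at 37 degrees C. Viability was read by CellTiter-Glo luminescence. Media-only wells were set as complete cell-killing and DMSO as no toxicity.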
IL1B secr inh = qHTS for Inhibitors of Inflammasome Signaling: IL-1-beta AlphaLISA Primary Screen | THP-1 LPS/ATP IL-1B secretion, AlphaLISA, 16 h; hits give low values | activity change, % at 57.5 µM | actives 4.7% (n = 360,000); in the data active = activity change below about -50%; inconclusive = mostly about -30% to -49%; also: % is scaled to controls: 0 for no effect and ±100 for the full control effect
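THP-1 cells pretreated 1 hr with compounds (up to 57.5 uM final), then stimulated with LPS (250 ng/mL final) plus ATP (1.25 mM final); secreted IL-1B measured by AlphaLISA after 16 hr, decreased signal indicating inhibition.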
TDP1 block = qHTS Assay for Inhibitors of Tyrosyl-DNA Phosphodiesterase (TDP1); recombinant TDP1, AlphaScreen DNA substrate cleavage; Potency, µM (highest dose often 130 µM), inactives show at the top dose activity change, negative = inhibition, most hits filed as inhibitors; actives 0.28% (n = 350,000); AID 485290, 2010; also: potency is read from the fitted curve at half-maximal effect; % is scaled to controls: 0 for no effect and ±100 for the full control effect; nearly all actives have a fitted effect of over 40% in size
Target sequence (Q9NUW8 whole entry, looked up): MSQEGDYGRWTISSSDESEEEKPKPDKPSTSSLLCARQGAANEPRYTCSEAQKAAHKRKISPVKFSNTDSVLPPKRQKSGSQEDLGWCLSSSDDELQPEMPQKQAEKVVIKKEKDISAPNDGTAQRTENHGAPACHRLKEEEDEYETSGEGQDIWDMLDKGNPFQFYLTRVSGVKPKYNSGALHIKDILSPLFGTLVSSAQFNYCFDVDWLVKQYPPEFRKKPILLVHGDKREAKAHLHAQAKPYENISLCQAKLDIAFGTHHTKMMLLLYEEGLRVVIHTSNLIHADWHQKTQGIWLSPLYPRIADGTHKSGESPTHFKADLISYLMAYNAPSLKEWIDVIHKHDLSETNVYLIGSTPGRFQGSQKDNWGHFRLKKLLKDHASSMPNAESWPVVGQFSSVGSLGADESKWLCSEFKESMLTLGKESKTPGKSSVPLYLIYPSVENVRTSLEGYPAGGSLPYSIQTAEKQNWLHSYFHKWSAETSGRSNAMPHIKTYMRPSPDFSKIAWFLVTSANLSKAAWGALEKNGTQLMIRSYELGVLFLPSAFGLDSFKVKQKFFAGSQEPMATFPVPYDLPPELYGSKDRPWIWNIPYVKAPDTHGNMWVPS
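Enzyme-compound mixtures sat 15 min at room temperature, followed by a 5 min reaction with 15 nM final substrate and 10 min with AlphaScreen beads. Recombinant human Tdp1 was used at 1 nM final.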
DT40 TDP1 CPT = qHTS for Inhibitors of human tyrosyl-DNA phosphodiesterase 1 (TDP1): qHTS in cells in presence of CPT; chicken DT40 Tdp1-/-;hTDP1 cells + 20 nM CPT, ATP luminescence, 48 h; Potency, µM (doses to about 46.2 µM), for inactives: at the highest dose activity change, negative = growth inhibition, hits mostly inhibitors; actives 12% (n = 420,000); also: potency is read from the fitted curve at half-maximal effect; % is scaled to controls: 0 for no effect and ±100 for the full control effect; nearly all actives have a fitted effect of over 55% in size
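Cell growth measured by CellTiter-Glo luminescence after a minimum 48 h, 37 C compound exposure with 20 nM CPT in Tdp1-knockout DT40 cells stably expressing hTDP1, seeded 400/well; qHTS titration format.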
TGFb SMAD3 inh = qHTS for Inhibitors of TGF-b | HepG2 CAGA-GFP TGF-b/SMAD3 reporter, GFP fluorescence, 18 h; TGF-beta stimulated, 500 pg/mL final | Potency, µM (doses to about 46.1 µM), without a hit: top-dose activity, negative = inhibition, usual class: inhibitors | actives 1.2% (n = 410,000) | AID 588855, 2011; also: potency is read from the fitted curve at half-maximal effect; % is scaled to controls: 0 for no effect and ±100 for the full control effect; nearly all actives have a fitted effect of over 65% in size
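TGF-beta reporter screen: HEPG2 CAGA-GFP, 1% FBS, 500 pg/mL TGF-beta final, 18 h; per-cell GFP summed per well; curves fitted and categorized by class.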
* = called active by the depositor; ? = inconclusive; · = no result shown; [ ] = dose if it differs, or a comment. Unless noted, calls follow the shape of the dose curve; as a rule, active = well fitted curve in the direction sought with a large enough effect; inconclusive = small, poorly fitted or top-dose-only effect, or another doubt; inactive = no such curve, though single readings can be large; an effect the other way counts as inactive or inconclusive.

SMILES	DT40 TDP1 no CPT	HepG2 tox	IL1B secr inh	TDP1 block	DT40 TDP1 CPT	TGFb SMAD3 inh
CC(C)Cc1ccc(-c2ccc3nccn3c2)cc1	18.4µM*	-43.6%	6.8	·	?	3.4%
CCOc1ccccc1C(=O)N(Cc1cccs1)c1ccc(Cl)cc1	10.3µM*	-97.2%	·	-0.5%	16.4µM*	17.8µM*
CCCSCCCNC(=O)c1sc2nc(C)cc(C)c2c1-n1cccc1	?	-11.6%	·	8.6%	?	-6.7%
Cc1c(Cc2ccccc2)c(=O)oc2c(C)c(OCC(=O)NCC3CCC(C(=O)O)CC3)ccc12 (configuration not stated)	-19.7%	-19.8%	13.8	·	-18.1%	5.7%
O=C1c2ccccc2-c2cc([N+](=O)[O-])c([N+](=O)[O-])cc21	0.501µM*	-27.1%	·	·	0.398µM*	?
COC(=O)c1cc(-c2cc(OC)ccc2OC)nc2c1c(=O)n(C)c(=O)n2Cc1ccccc1	18.4µM*	-5.3%	12.8	·	16.4µM*	-8.7%
C=CCN=c1scc(-c2ccc(F)cc2)n1/N=C/c1ccccn1	2.59µM*	-39.9%	?	4.4%	2.59µM*	?
CC(C)CN(C(=O)c1ccc(S(=O)(=O)N2CCCC2)cc1)C1CCS(=O)(=O)C1 (configuration not stated)	5.5%	-12.1%	1.2	·	?	15.8%
COc1cccc(CNc2ncnc3sc(C(=O)N4CC5CCC4C5)c(C)c23)c1OC (configuration not stated)	-14.7%	·	·	·	-9.7%[9.04 µM]	·
O=S(=O)(Cc1ccccc1)c1nnnn1C1CCCCC1	·	·	·	3.1%	·	·
Cc1nc(N/N=C/c2cccnc2)cc(N2CCOCC2)n1	?	5.6%	-64.3*	·	?	-3.7%
COc1ccc(C2CC(c3cccs3)=NN2C(=O)c2ccc(Br)o2)cc1 (configuration not stated)	?	-6.3%	-5.0	0.0%	23.1µM*	?
COc1ccc(Cl)cc1N1C(=O)[C@@H]2C[C@H]1CN2Cc1nc2ccccc2nc1C	-20.1%	·	·	·	4.9%	·
COc1ccc(-c2nnc3n2N=C(c2ccccc2OC)CS3)cc1OC	·	·	·	10.9%	·	·
CCN(c1cccc(C)c1)S(=O)(=O)c1nnc(NC(=O)C2CCCCC2)s1	?	3.5%	·	-11.7%	?	0.0%
C#CCONC(=O)c1cc(OCC(F)(F)F)ccc1OCC(F)(F)F	-0.1%	-1.6%	-7.4	4.8%	1.1%	-0.8%
CC1CCC2C(=O)N(c3ccccc3OC(=O)c3ccccc3F)C(=O)C2C1 (configuration not stated)	?	-4.2%	12.2	3.5%	-8.7%	-2.5%
COc1cc2c(cc1OC)C(C)N(C(=O)c1cc3c(s1)-c1c(C)cccc1OC3)CC2 (configuration not stated)	16.4µM*	-33.3%	-0.7	0.0%	?	?
COc1cc(/C=N/NC(=O)c2sc3nc(C)cc(C)c3c2N)ccc1O	3.26µM*	-28.7%	-88.7*	·	?	-5.9%
Cc1ccc(-n2nnnc2Sc2nc([N+](=O)[O-])nn2C)cc1C	?	-33.9%	-76.8*	0.0%	?	-15.3%
CS(=O)(=O)N(CC(=O)Nc1ccc(C(N)=O)cc1)C1CCCCC1	-22.7%	7.1%	?	-1.5%	-6.4%	-2.4%
Cc1ccc(-c2nn3c(-c4ccccc4C)nnc3c3ccccc23)cc1	18.4µM*	-34.3%	·	3.2%	?	-29.7%
CCC(=O)N1CCN(c2ccc(Cl)cc2NC(=S)NC(=O)c2ccco2)CC1	?	-14.4%	0.7	·	?	9.8%
N=Nc1c(O)n(CC(=O)Nc2ccccc2)c2ccccc12	-16.5%	17.3%	-4.8	1.8%	?	11.3%
CC(Oc1ccc(C(C)(C)C)cc1)C(=O)NCC(c1ccco1)N1CCCC1 (configuration not stated)	20.6µM*	-9.3%	?	1.8%[56.1 µM]	23.1µM*	-11.5%
SMILES	DT40 TDP1 no CPT	HepG2 tox	IL1B secr inh	TDP1 block	DT40 TDP1 CPT	TGFb SMAD3 inh
O=C(OCC(=O)N1CCOCC1)c1cc(S(=O)(=O)N2CCOCC2)c(Cl)cc1Cl	-0.1%	4.2%	-84.4*	0.1%	-11.8%	-6.3%
O=C(NCC1CCCO1)c1csc(Nc2cccc3ccccc23)n1 (configuration not stated)	14.6µM*	-1.2%	-14.0	8.3%	18.4µM*	?
COc1ccc(C(=O)N(Cc2ccco2)Cc2cccs2)cc1	·	-29.3%	·	3.1%	·	-6.5%
NC(=O)CC(NC(=O)Cc1ccc(Cl)cc1)c1ccc(N2CCN(c3ccccn3)CC2)c([N+](=O)[O-])c1 (configuration not stated)	?	-3.7%	12.7	·	?	-19.2%
CC1CN(S(=O)(=O)c2cccc(C(=O)Nc3cc(Cl)ccc3N3CCOCC3)c2)CC(C)O1 (configuration not stated)	14.6µM*	-17.4%	-22.0	0.9%	?	-26.8%
O=C(COC(=O)Cn1cnc2ccccc2c1=O)Nc1ccccc1Sc1ccc(Cl)cc1	25.9µM*	10.1%	0.0	0.0%	13µM*	?
O=C(c1ccc2c(c1)CCN2S(=O)(=O)c1ccc(Cl)cc1)N1CCN(c2ccccc2)CC1	20.6µM*	-19.0%	·	4.7%	11.6µM*	?
O=C(/C=C/c1ccccc1Cl)Nc1ccc2c(c1)C(=O)NC2=O	-9.4%	0.2%	-11.1	-10.5%	-18.6%	3.4%
COc1ccccc1NC(=O)c1c(C)oc2c1CCCC2	?	-2.0%	15.0	2.7%	?	-1.6%
C[C@@H]1CN([C@@H](C)CO)C(=O)c2cc(N(C)C)ccc2O[C@@H]1CN(C)S(C)(=O)=O	4.6%	-25.9%	2.2	0.1%	2.7%	6.9%
N#C/C(=C(/O)CCl)c1nc(-c2ccccc2)cs1	14.6µM*	4.8%	-56.6*	2.4%	13µM*	?
CCN1CCN(Cc2ccc(NC(=O)c3cc(NC(=O)c4cc(-c5ccc(OC)cc5)n[nH]4)cc(OC)c3)cc2C(F)(F)F)CC1	4.61µM*	-112.0%	-0.1	6.2%	?	?

Screening results: PubChem BioAssay, National Center for Advancing Translational Sciences (NCATS)
